Test results taken from the supplement of paper PMC12350171.
Structures can show the parent of a compound that is named as a salt.

system: Haemophilus parainfluenzae; test: growth AUC normalised to DMSO control (fraction of control); higher = less growth inhibition, active = hit call of the paper; conditions: 20 µM
In short: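 Three biological replicates were carried out, with OD578 read hourly for 24 h. Before inoculation at a starting OD578 of 0.01, pathogens were passaged anaerobically twice; plates were pre-reduced mGAM containing 20 μM compound and 1% DMSO, sealed with breathable membranes, and the Haemophilus parainfluenzae medium carried added hemin and NAD. Area under each growth curve was calculated by the trapezoidal rule up to the exponential-to-stationary transition and normalised to DMSO controls on the same plate.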

Row | SMILES | growth AUC normalised to DMSO control
1 | CS(=O)(=O)c1ccc(C2=C(c3ccccc3)C(=O)OC2)cc1 [Rofecoxib] | 0.964 (inactive)
2 | CCCOc1ccccc1-c1nc2[nH]nnc2c(=O)[nH]1 [Zaprinast] | 1.01 (inactive)
3 | CC[N+](C)(C)c1cccc(O)c1 [Edrophonium chloride] | 0.936 (inactive)
4 | CNC(=C[N+](=O)[O-])NCCSCc1ccc(CN(C)C)o1 [Ranitidine hydrochloride] | 0.992 (inactive)
5 | CC(=O)Nc1c(I)c(C(=O)N[C@H]2C(O)O[C@H](CO)[C@@H](O)[C@@H]2O)c(I)c(N(C)C(C)=O)c1I (some centres undefined) [Metrizamide] | 0.984 (inactive)
6 | CN(C)CCOC(c1ccccc1)c1ccccc1.Cn1c(=O)c2[nH]c(Cl)nc2n(C)c1=O [Dimenhydrinate] | 0.901 (inactive)
7 | CC[C@H]1OC(=O)[C@H](C)[C@@H](O[C@H]2C[C@@](C)(OC)[C@@H](O)[C@H](C)O2)[C@H](C)[C@@H](O[C@@H]2O[C@H](C)C[C@H](N(C)C)[C@H]2O)[C@](C)(O)C[C@@H](C)/C(=N\OCOCCOC)[C@H](C)[C@@H](O)[C@]1(C)O [Roxithromycin] | 0.1 (active)
8 | OCCOCCN1CCN(C(c2ccccc2)c2ccc(Cl)cc2)CC1 (centres undefined) [Hydroxyzine dihydrochloride] | 0.978 (inactive)
9 | O=C(CCCN1CCC(O)(c2ccc(Br)cc2)CC1)c1ccc(F)cc1 [Bromperidol] | 1.02 (inactive)
10 | CNCC(O)c1ccc(OC(=O)C(C)(C)C)c(OC(=O)C(C)(C)C)c1 (centres undefined) [Dipivefrin hydrochloride] | 0.986 (inactive)
11 | CC1CCc2c(N3CCC(O)CC3)c(F)cc3c(=O)c(C(=O)O)cn1c23 (centres undefined) [Nadifloxacin] | 0.0309 (active)
12 | CCN(CC)CCNc1ccc(CO)c2sc3ccccc3c(=O)c12 [Hycanthone] | 0.986 (inactive)
13 | CCC(=O)O[C@@H](O[P@](=O)(CCCCc1ccccc1)CC(=O)N1C[C@H](C2CCCCC2)C[C@H]1C(=O)O)C(C)C [Fosinopril] | 1.02 (inactive)
14 | C=CC(N)CCC(=O)O (centres undefined) [Vigabatrin hydrochloride] | 1.02 (inactive)
15 | Nc1nc(=O)c2nc(CNc3ccc(C(=O)N[C@@H](CCC(=O)O)C(=O)O)cc3)cnc2[nH]1 [Folic acid] | 0.978 (inactive)
16 | CC(=O)O[C@@]12CO[C@@H]1C[C@H](O)[C@@]1(C)C(=O)[C@H](O)C3=C(C)[C@@H](OC(=O)[C@H](O)[C@@H](NC(=O)OC(C)(C)C)c4ccccc4)C[C@@](O)([C@@H](OC(=O)c4ccccc4)[C@H]21)C3(C)C [Docetaxel] | 1.05 (inactive)
17 | CN(C/C=C/c1ccccc1)Cc1cccc2ccccc12 [Naftifine hydrochloride] | 0.977 (inactive)
18 | CCC(=O)O[C@]1(C(=O)SCF)[C@H](C)C[C@H]2[C@@H]3C[C@H](F)C4=CC(=O)C=C[C@]4(C)[C@@]3(F)[C@@H](O)C[C@@]21C [Fluticasone propionate] | 0.997 (inactive)
19 | COc1ccccc1OCCNCC(O)COc1cccc2[nH]c3ccccc3c12 (centres undefined) [Carvedilol] | 0.963 (inactive)
20 | CC[C@H](C)C(=O)O[C@H]1C[C@@H](C)C=C2C=C[C@H](C)[C@H](CC[C@@H]3C[C@@H](O)CC(=O)O3)[C@H]21 [Lovastatin] | 0.984 (inactive)

Row | SMILES | growth AUC normalised to DMSO control
21 | Cc1cc(NC(=O)C2=C(O)c3ccccc3S(=O)(=O)N2C)no1 [Isoxicam] | 0.991 (inactive)
22 | CC#C[C@]1(O)CC[C@H]2[C@@H]3CCC4=CC(=O)CCC4=C3[C@@H](c3ccc(N(C)C)cc3)C[C@@]21C [Mifepristone] | 0.994 (inactive)
23 | CCOc1ccccc1OCC1CNCCO1 (centres undefined) [Viloxazine hydrochloride] | 0.967 (inactive)
24 | Cc1cccc(CN2CCN(C(c3ccccc3)c3ccc(Cl)cc3)CC2)c1 (centres undefined) [Meclozine dihydrochloride] | 0.948 (inactive)
25 | CCCCCCCN(CC)CCCC(O)c1ccc(NS(C)(=O)=O)cc1 (centres undefined) [Ibutilide fumarate] | 0.938 (inactive)
26 | CCOC(=O)c1ccc(N)cc1 [Benzocaine] | 1.02 (inactive)
27 | COC1=C(OC)C(=O)C(CCCCCCCCCCO)=C(C)C1=O [Idebenone] | 1.04 (inactive)
28 | COc1cc(N)c(Cl)cc1C(=O)NC1CCN(Cc2ccccc2)CC1 [Clebopride maleate] | 0.989 (inactive)
29 | CCN(CC)CCOC(=O)c1ccc(N)cc1 [Procaine hydrochloride] | 1 (inactive)
30 | O=C(CCCN1CCC(O)(c2ccc(Cl)cc2)CC1)c1ccc(F)cc1 [Haloperidol] | 0.951 (inactive)
31 | Fc1ccc([C@@H]2CCNC[C@H]2COc2ccc3c(c2)OCO3)cc1 [Paroxetine hydrochloride] | 0.998 (inactive)
32 | COC(c1ccccc1)(c1ccccc1)[C@H](Oc1nc(C)cc(C)n1)C(=O)O [Ambrisentan] | 1.05 (inactive)
33 | COc1cc(NC(C)CCCN)c2ncccc2c1 (centres undefined) [Primaquine diphosphate] | 1.08 (inactive)
34 | C[C@H](N)[C@H](O)c1cccc(O)c1 [Metaraminol bitartrate] | 0.968 (inactive)
35 | CN(Cc1cc(Br)cc(Br)c1N)C1CCCCC1 [Bromhexine hydrochloride] | 1.04 (inactive)
36 | O=C1Nc2ccc(Cl)cc2[C@@](C#CC2CC2)(C(F)(F)F)O1 [Efavirenz] | 0.991 (inactive)
37 | CC1=C(C(=O)O)N2C(=O)[C@@H](NC(=O)[C@H](N)c3ccc(O)cc3)[C@H]2SC1 [Cefadroxil] | 0.949 (inactive)
38 | COC(=O)C1=C(C)NC(C)=C(C(=O)OCCN(C)Cc2ccccc2)C1c1cccc([N+](=O)[O-])c1 (centres undefined) [Nicardipine hydrochloride] | 1.01 (inactive)
39 | CC1(C)O[C@@H]2C[C@H]3[C@@H]4C[C@H](F)C5=CC(=O)C=C[C@]5(C)[C@@]4(F)[C@@H](O)C[C@]3(C)[C@]2(C(=O)CO)O1 [Fluocinolone acetonide] | 0.995 (inactive)
